Most compounds without a hit are left out; they make up all but 1.7% or so of the library.
KCNH2 3.1 block: qHTS for Inhibitors of KCHN2 3.1: Mutant qHTS; Potassium voltage-gated channel subfamily H member 2, brain isoform KCNH2 3.1 (human); U2OS KCNH2 3.1, thallium flux FluxOr; active compounds read low; activity change, % (tested at about 1.8 µM); 0.95% of 340,000 active; AID 720553, 2013;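 active = maximum activity change below -70%; inconclusive = maximum activity change from -70% to -50%; inactive = maximum activity change above -50%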;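 also: thallium influx rate constant from kinetic fluorescence after stimulation buffer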
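Measured as rate of thallium-driven FluxOr signal in transduced U2OS cells carrying the 3.1 channel, read kinetically for 2 min upon stimulation; values are rate constants scaled to DMSO control wells.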
USP1-UAF1 inh: Inhibitors of USP1/UAF1: Primary Screen; Ubiquitin carboxyl-terminal hydrolase 1 (Homo sapiens), O94782; recombinant USP1/UAF1, Ub-Rhodamine cleavage fluorescence; Potency, µM (highest dose often 57.1 µM), for inactives: top-dose activity change, negative = inhibition, most hits filed as inhibitors; 0.23% of 390,000 active; AID 743255, 2014; active = well fitted inhibition curve with a large enough effect; inconclusive = small, poorly fitted or top-dose-only effect; inactive = no such curve, though single readings can be large or run the other way; also: potency is read from the fitted curve at half-maximal effect; nearly all actives have a fitted effect of over 60% in size
Target sequence (O94782 whole entry, looked up): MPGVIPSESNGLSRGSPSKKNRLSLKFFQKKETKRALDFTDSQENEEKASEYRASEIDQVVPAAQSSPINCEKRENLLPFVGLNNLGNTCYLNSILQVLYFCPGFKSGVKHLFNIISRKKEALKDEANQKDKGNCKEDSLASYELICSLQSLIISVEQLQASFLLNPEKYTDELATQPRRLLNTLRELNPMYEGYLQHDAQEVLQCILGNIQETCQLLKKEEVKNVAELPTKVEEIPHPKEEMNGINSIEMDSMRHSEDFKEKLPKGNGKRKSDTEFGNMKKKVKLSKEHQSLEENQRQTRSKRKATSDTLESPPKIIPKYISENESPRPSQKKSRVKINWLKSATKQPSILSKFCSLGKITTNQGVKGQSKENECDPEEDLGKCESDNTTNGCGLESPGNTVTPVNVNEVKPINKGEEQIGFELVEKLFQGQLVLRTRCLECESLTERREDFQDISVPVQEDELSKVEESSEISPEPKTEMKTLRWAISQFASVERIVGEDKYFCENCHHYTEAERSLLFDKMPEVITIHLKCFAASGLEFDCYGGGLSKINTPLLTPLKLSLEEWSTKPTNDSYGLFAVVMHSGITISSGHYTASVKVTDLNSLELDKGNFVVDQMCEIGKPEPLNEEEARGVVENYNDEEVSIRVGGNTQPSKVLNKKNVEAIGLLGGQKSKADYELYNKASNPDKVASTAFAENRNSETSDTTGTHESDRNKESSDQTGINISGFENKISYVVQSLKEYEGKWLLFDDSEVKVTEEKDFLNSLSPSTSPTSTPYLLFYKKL
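USP1/UAF1 complex at 1 nM was preincubated with compound for 15 min at room temperature, then Ub-Rho substrate (150nM final) was added. Fluorescence (480/540 nm) was read kinetically, 6 reads every 60 seconds.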
Coupling enz: qHTS Assay for Inhibitors of Fructose-1,6-bisphosphate Aldolase from Giardia Lamblia: Coupling assay counterscreen; activity change, negative = inhibition, % at 58.2 µM, hits read low; coupling enzyme system counterscreen, AmpLite Red fluorescence; 0.67% of 290,000 active; in the data active = activity change below about -30%
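Coupling enzymes only (glyceraldehyde-3-phosphate) + compound, at 57.5 uM final, 10 min RT; add substrate/coupling/AmpLite Red mix, 20 min RT; fluorescence ex 525/em 598 nm. Actives flag coupling-system interference.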
Giardia killer: Small Molecules that selectively kill Giardia lamblia: qHTS; Giardia lamblia trophozoite viability; activity change, % at 7.66 µM, hits read low; 0.15% of 340,000 active; AID 540267, 2011; in the data active = activity change below about -80%; inconclusive = between about -30% and that limit;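 also: parasites exposed to compound for two days anaerobically before the ATP read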
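Media and compound were dispensed first, then trophozoites at 100 cells/well; plates sat 48 hrs at 37 deg C without oxygen before ATP luminescence reagent was added and read after 15-30 min at room temperature.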
KCNH2 WT inh: qHTS for Inhibitors of KCHN2 3.1: Wildtype qHTS; Voltage-gated inwardly rectifying potassium channel KCNH2 (Homo sapiens), Q12809; U2OS, BacMam KCNH2, thallium flux FluxOr; active compounds read low; activity change, % at 1.84 µM; 0.37% of 340,000 active;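 active = maximum activity change below -70%; inconclusive = maximum activity change between -70% and -50%; inactive = maximum activity change above -50%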
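U2OS cells transduced with wild-type KCNH2 virus are loaded with FluxOr dye for 45 min, and thallium flux is measured in kinetic reads before and after stimulation buffer. Rate constants are normalized to DMSO controls.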
Active calls of the source: *. % is scaled to controls: 0 for no effect and ±100 for the full control effect.

`COc1ccccc1C(=O)NCCC(=O)Nc1nc2ccccc2[nH]1` gave KCNH2 3.1 block 11, USP1-UAF1 inh -13%, Giardia killer -9 and KCNH2 WT inh -2.
CNC(=O)CSc1nnc(NC(=O)Nc2ccccc2)s1 was read as USP1-UAF1 inh -18%.
CCn1cc(C(=O)Nc2ccc(F)c(F)c2)cn1 was read as KCNH2 3.1 block -88*, USP1-UAF1 inh 3%, Coupling enz -1, Giardia killer 17 and KCNH2 WT inh -4.
For Cc1nc(-c2ccc(Cl)cc2)sc1CCNC(=O)c1cccs1 the results were USP1-UAF1 inh -31%.
Screening O=c1c2ccccc2nc(/C=C/c2ccc([N+](=O)[O-])o2)n1CCCO returned KCNH2 3.1 block 3, USP1-UAF1 inh 6%, Coupling enz 0, Giardia killer -88* and KCNH2 WT inh 10.
Screening Cc1ccc2sc(N3CCN(C(=O)c4ccc([N+](=O)[O-])o4)CC3)nc2c1C returned KCNH2 3.1 block -201*, USP1-UAF1 inh -11%, Giardia killer -29 and KCNH2 WT inh -139*.
`O=C(CCN1CCCCC1)N1CCc2c([nH]c3ccccc23)C1c1cccnc1` (configuration not stated) gave KCNH2 3.1 block -73*, USP1-UAF1 inh 3%, Giardia killer -6 and KCNH2 WT inh inconclusive.
Screening CCOC(=O)c1c(NC(=O)CSc2nnnn2-c2ccccc2OCC)sc2c1CC(C)(C)NC2(C)C returned KCNH2 3.1 block -81*, USP1-UAF1 inh -12%, Giardia killer -12 and KCNH2 WT inh -19.
Screening CCOc1ccccc1NC(=O)C(c1ccccc1)N1CCN(CC(=O)N2CCCC2)CC1 (configuration not stated) returned KCNH2 3.1 block -72*, USP1-UAF1 inh -8%, Giardia killer 5 and KCNH2 WT inh -30.
Screening O=C(O)c1cc(Br)ccn1 returned KCNH2 3.1 block 11, USP1-UAF1 inh -4%, Coupling enz -8, Giardia killer -5 and KCNH2 WT inh -5.
`O=C1C=C(O)c2ccccc2C1=O` gave Coupling enz -27.
`Cc1ccc(NC(=O)CN2C(=O)NC(Cc3c[nH]c4ccccc34)C2=O)cc1` (configuration not stated) gave KCNH2 3.1 block -101*, USP1-UAF1 inh -9%, Giardia killer -4 and KCNH2 WT inh -26.
O=C(c1ccc(C(F)(F)F)cc1)C1CCCN(Cc2cccn2-c2ncccn2)C1 (configuration not stated) was read as KCNH2 3.1 block -111*, USP1-UAF1 inh -2%, Coupling enz 4, Giardia killer -14 and KCNH2 WT inh -112*.
For CC(C)(C)NCC(O)COc1ccccc1C(C)(C)C (configuration not stated) the results were KCNH2 3.1 block -10, USP1-UAF1 inh 4%, Coupling enz -1, Giardia killer -12 and KCNH2 WT inh 3.
Screening COc1ccc(CNCc2ccccc2)cc1COc1ccc(NC(C)=O)cc1 returned Giardia killer 11.
C=CCn1c(SCC(=O)N(C(C)CC)C2CCS(=O)(=O)C2)nc2ccccc2c1=O (configuration not stated) was read as KCNH2 3.1 block -88*, USP1-UAF1 inh -10%, Giardia killer -23 and KCNH2 WT inh -33.
COc1ccc(N(CC(O)Cn2c(C)nc3ccccc32)S(=O)(=O)c2ccc(C)cc2)cc1 (configuration not stated) was read as KCNH2 3.1 block -102*, USP1-UAF1 inh -20%, Coupling enz 2, Giardia killer 11 and KCNH2 WT inh inconclusive.
Screening CCCCn1c(NC(=O)c2ccco2)c(S(=O)(=O)c2ccc(C)cc2)c2nc3ccccc3nc21 returned KCNH2 3.1 block 13, USP1-UAF1 inh inconclusive, Coupling enz -25, Giardia killer 0 and KCNH2 WT inh -10.
Screening O=C(c1ccccc1)c1coc2ccc(O)c(Cl)c12 returned KCNH2 3.1 block 8, USP1-UAF1 inh -2%, Coupling enz 2, Giardia killer -13 and KCNH2 WT inh -1.
Cc1cc(N2CCN(C)CC2)nc2ccc(NC(=S)N3CCN(c4ccc(Cl)cc4)CC3)cc12 was read as KCNH2 3.1 block -46, USP1-UAF1 inh -8%, Coupling enz -28, Giardia killer inconclusive and KCNH2 WT inh 8.
`Cc1cc(C)n(C(C)CC(=O)Nc2ccc(C)c(N(C)C)c2)n1` (configuration not stated) gave USP1-UAF1 inh -7%.
`COc1ccccc1N(C)S(=O)(=O)c1ccc(Cl)c(C(=O)NC2=NCCS2)c1` gave KCNH2 3.1 block -76*, USP1-UAF1 inh -22%, Coupling enz -1, Giardia killer -8 and KCNH2 WT inh 1.
For C=CCn1c(SCC(=O)Nc2ccc(N3CCOCC3)cc2)nnc1-c1ccncc1 the results were KCNH2 3.1 block 1, USP1-UAF1 inh -12%, Coupling enz -1, Giardia killer -12 and KCNH2 WT inh -1.
Screening CC1(C)Cc2ccccc2C(Nn2cnnc2)=N1 returned KCNH2 3.1 block 5, USP1-UAF1 inh 0%, Coupling enz 1, Giardia killer -5 and KCNH2 WT inh -7.
`COc1ccccc1NC(=O)C(C)N1CCN(C/C=C/c2ccccc2)CC1` (configuration not stated) gave KCNH2 3.1 block -95*, USP1-UAF1 inh -1%, Coupling enz 1, Giardia killer -5 and KCNH2 WT inh -82*.
`CCOC(=O)c1nn(-c2ccc(C)c(C)c2)c(=O)c2c(N)scc12` gave KCNH2 3.1 block -10, USP1-UAF1 inh -21%, Coupling enz -49*, Giardia killer 14 and KCNH2 WT inh 7.
For CCCCn1c(C)cc2c(c1=O)C1O[C@](c3ccc(OC)cc3)(Cc3cc(OC)c(OC)cc31)O2 the results were Coupling enz 0.
For O=C(Nn1cnnc1)c1ccc(Br)s1 the results were KCNH2 3.1 block -186*, USP1-UAF1 inh -3%, Coupling enz 6, Giardia killer 31 and KCNH2 WT inh -1.
For O=C1c2ccccc2-c2onc3ccc(NCc4ccco4)c1c23 the results were KCNH2 3.1 block -13, USP1-UAF1 inh 43%, Coupling enz -43*, Giardia killer 6 and KCNH2 WT inh -6.
O=C1C(=O)c2c(C(=O)c3ccccc3)coc2-c2ccccc21 was read as KCNH2 3.1 block -12, USP1-UAF1 inh -9%, Coupling enz -80*, Giardia killer -5 and KCNH2 WT inh -5.
For N=C1N(c2ccccc2)C(=S)C(=Nc2ccccc2)N1c1ccccc1 the results were KCNH2 3.1 block -18, USP1-UAF1 inh -26%, Giardia killer 6 and KCNH2 WT inh -71*.
Screening Cc1ccc(NC(=S)Nc2cccc3ccccc23)cc1 returned KCNH2 3.1 block -23, USP1-UAF1 inh -30%, Coupling enz -7, Giardia killer 9 and KCNH2 WT inh 8.
